Here are results for 34 sequences from PMC12820563, “FoxP3 forms a head-to-head dimer in vivo and stabilizes its multimerization on adjacent microsatellites”.

The full ranking holds about 16,000 sequences; the median of “rpm ratio (pull-down/input)” is about 0.5, and the highest 2% start at about 5.5. Only a selection was taken, and the highest values are over-represented in it overall.

The experiment has as its target T1, MBP-FoxP3dN (Mus musculus, UniProt Q99JB6 188-423).
T1 sequence: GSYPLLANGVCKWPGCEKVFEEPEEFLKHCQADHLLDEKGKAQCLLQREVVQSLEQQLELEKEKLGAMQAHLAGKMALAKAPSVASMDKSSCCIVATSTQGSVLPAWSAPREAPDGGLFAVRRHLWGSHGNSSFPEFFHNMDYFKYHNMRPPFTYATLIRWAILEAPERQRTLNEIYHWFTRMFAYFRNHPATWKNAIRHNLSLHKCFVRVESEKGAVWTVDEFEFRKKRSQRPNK
Nature of the experiment: PD-seq (MBP pull-down with sequencing); 20 mM Tris-HCl pH 7.5, 100 mM NaCl, 1.5 mM MgCl2, 0.4 uM protein, 0.1 uM dsDNA library, 30 min, room temperature, amylose pull-down; high values mean tight binding. The settings on record: protein: recombinant; tags: His6-MBP; chain copies: 2; dsDNA, one strand shown. In a few lines: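 Binding is given as reads-per-million enrichment, pull-down over input, with replicates pooled. The bait was an N-terminus-lacking mouse FoxP3 or FoxP1 fragment with a His6-MBP tag, expressed in E. coli and used at 0.4 µM with 0.1 µM Klenow-filled degenerate double-stranded DNA library for 30 min at room temperature in Tris pH 7.5 buffer with NaCl and MgCl2. Amylose resin pull-down with three washes was followed by proteinase K release, PCR barcoding and Illumina sequencing.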
“GATGATTGTTCTCCCAGCTGATGAATTGAGGACGTCGAGTAAACAAATTTTCCTAATCTTTCTGTTCAAGCGCCATCTAC”: the binding signal was 0.248 RPM ratio (pull-down/input). To “GATGATTGTTCTCCCAGCTGATGAATTTATCTGATCGAGTAAACAAATTTTCCTAATCTTTCTGTTCAAGCGCCATCTAC” belongs 0.374 RPM ratio (pull-down/input); to “GATGATTGTTCTCCCAGCTGATGAATTCGTGCAATCGAGTAAACAAATTTTCCTAATCTTTCTGTTCAAGCGCCATCTAC”, 3.15 RPM ratio (pull-down/input); to “GATGATTGTTCTCCCAGCTGATGAATTTTGTGTATCGAGTAAACAAATTTTCCTAATCTTTCTGTTCAAGCGCCATCTAC”, 6.55 RPM ratio (pull-down/input).

On to “GATGATTGTTCTCCCAGCTGATGAATTCAGTAACTCGAGTAAACAAATTTTCCTAATCTTTCTGTTCAAGCGCCATCTAC”, for which the binding signal was 1.34 RPM ratio (pull-down/input). The figure for “GATGATTGTTCTCCCAGCTGATGAATTTCTAATCTCGAGTAAACAAATTTTCCTAATCTTTCTGTTCAAGCGCCATCTAC” is 0.288 RPM ratio (pull-down/input). The figure for “GATGATTGTTCTCCCAGCTGATGAATTTCCTCCCTCGAGTAAACAAATTTTCCTAATCTTTCTGTTCAAGCGCCATCTAC” is 0.223 RPM ratio (pull-down/input); for “GATGATTGTTCTCCCAGCTGATGAATTTGGTGGCTCGAGTAAACAAATTTTCCTAATCTTTCTGTTCAAGCGCCATCTAC” it is 1.09 RPM ratio (pull-down/input). The figure for “GATGATTGTTCTCCCAGCTGATGAATTGAATAGCTCGAGTAAACAAATTTTCCTAATCTTTCTGTTCAAGCGCCATCTAC” is 0.346 RPM ratio (pull-down/input). With “GATGATTGTTCTCCCAGCTGATGAATTATGTTTATCGAGTAAACAAATTTTCCTAATCTTTCTGTTCAAGCGCCATCTAC”, the binding signal was 8.36 RPM ratio (pull-down/input). Consider “GATGATTGTTCTCCCAGCTGATGAATTTTTTTGTTCGAGTAAACAAATTTTCCTAATCTTTCTGTTCAAGCGCCATCTAC”, for which the binding signal is 0.472 RPM ratio (pull-down/input). As for “GATGATTGTTCTCCCAGCTGATGAATTTGTTAGGTCGAGTAAACAAATTTTCCTAATCTTTCTGTTCAAGCGCCATCTAC”, the binding signal is 5.73 RPM ratio (pull-down/input). As for “GATGATTGTTCTCCCAGCTGATGAATTACTGAGCTCGAGTAAACAAATTTTCCTAATCTTTCTGTTCAAGCGCCATCTAC”, the binding signal is 0.258 RPM ratio (pull-down/input).

Take “GATGATTGTTCTCCCAGCTGATGAATTAGCTGGCTCGAGTAAACAAATTTTCCTAATCTTTCTGTTCAAGCGCCATCTAC”: the binding signal was 0.476 RPM ratio (pull-down/input). Regarding “GATGATTGTTCTCCCAGCTGATGAATTTGTTTGCTCGAGTAAACAAATTTTCCTAATCTTTCTGTTCAAGCGCCATCTAC”, the binding signal is 7.54 RPM ratio (pull-down/input).

Consider “GATGATTGTTCTCCCAGCTGATGAATTGGTAGCTTCGAGTAAACAAATTTTCCTAATCTTTCTGTTCAAGCGCCATCTAC”, for which the binding signal was 0.798 RPM ratio (pull-down/input). The figure for “GATGATTGTTCTCCCAGCTGATGAATTGGAGCTGTCGAGTAAACAAATTTTCCTAATCTTTCTGTTCAAGCGCCATCTAC” is 0.312 RPM ratio (pull-down/input); for “GATGATTGTTCTCCCAGCTGATGAATTTTTTGCCTCGAGTAAACAAATTTTCCTAATCTTTCTGTTCAAGCGCCATCTAC” it is 0.432 RPM ratio (pull-down/input); for “GATGATTGTTCTCCCAGCTGATGAATTGCTTCCCTCGAGTAAACAAATTTTCCTAATCTTTCTGTTCAAGCGCCATCTAC” it is 0.536 RPM ratio (pull-down/input).

Take “GATGATTGTTCTCCCAGCTGATGAATTGGGAACGTCGAGTAAACAAATTTTCCTAATCTTTCTGTTCAAGCGCCATCTAC”: the binding signal is 0.31 RPM ratio (pull-down/input). To “GATGATTGTTCTCCCAGCTGATGAATTCCTACGGTCGAGTAAACAAATTTTCCTAATCTTTCTGTTCAAGCGCCATCTAC” belongs 0.213 RPM ratio (pull-down/input); to “GATGATTGTTCTCCCAGCTGATGAATTGTCATTTTCGAGTAAACAAATTTTCCTAATCTTTCTGTTCAAGCGCCATCTAC”, 0.999 RPM ratio (pull-down/input); to “GATGATTGTTCTCCCAGCTGATGAATTATTCAGATCGAGTAAACAAATTTTCCTAATCTTTCTGTTCAAGCGCCATCTAC”, 0.24 RPM ratio (pull-down/input). The figure for “GATGATTGTTCTCCCAGCTGATGAATTTCTGTAGTCGAGTAAACAAATTTTCCTAATCTTTCTGTTCAAGCGCCATCTAC” is 0.385 RPM ratio (pull-down/input); for “GATGATTGTTCTCCCAGCTGATGAATTTCTTTTGTCGAGTAAACAAATTTTCCTAATCTTTCTGTTCAAGCGCCATCTAC” it is 1.65 RPM ratio (pull-down/input). “GATGATTGTTCTCCCAGCTGATGAATTTGTTGCTTCGAGTAAACAAATTTTCCTAATCTTTCTGTTCAAGCGCCATCTAC”: the binding signal was 6.86 RPM ratio (pull-down/input). The figure for “GATGATTGTTCTCCCAGCTGATGAATTGCTTATGTCGAGTAAACAAATTTTCCTAATCTTTCTGTTCAAGCGCCATCTAC” is 1.87 RPM ratio (pull-down/input); for “GATGATTGTTCTCCCAGCTGATGAATTGTATCTCTCGAGTAAACAAATTTTCCTAATCTTTCTGTTCAAGCGCCATCTAC” it is 1.51 RPM ratio (pull-down/input). Turning to “GATGATTGTTCTCCCAGCTGATGAATTGAGACTATCGAGTAAACAAATTTTCCTAATCTTTCTGTTCAAGCGCCATCTAC”, the binding signal is 0.692 RPM ratio (pull-down/input). For the sequence “GATGATTGTTCTCCCAGCTGATGAATTTGGCATCTCGAGTAAACAAATTTTCCTAATCTTTCTGTTCAAGCGCCATCTAC”, the binding signal was 6.36 RPM ratio (pull-down/input). To “GATGATTGTTCTCCCAGCTGATGAATTTGTTTTGTCGAGTAAACAAATTTTCCTAATCTTTCTGTTCAAGCGCCATCTAC” belongs 7.57 RPM ratio (pull-down/input); to “GATGATTGTTCTCCCAGCTGATGAATTGTTTACATCGAGTAAACAAATTTTCCTAATCTTTCTGTTCAAGCGCCATCTAC”, 8.09 RPM ratio (pull-down/input). The figure for “GATGATTGTTCTCCCAGCTGATGAATTGATAATCTCGAGTAAACAAATTTTCCTAATCTTTCTGTTCAAGCGCCATCTAC” is 0.411 RPM ratio (pull-down/input).

On to “GATGATTGTTCTCCCAGCTGATGAATTTAATTTGTCGAGTAAACAAATTTTCCTAATCTTTCTGTTCAAGCGCCATCTAC”, for which the binding signal was 3.39 RPM ratio (pull-down/input).
